Compound activity as filed in PubChem BioAssay.
Only some compounds are listed: those with a hit (about 2% of all), similar ones and a draw of the others.
FAS-TE inh = FAS thioesterase domain inhibitors, primary screen, biochemical, fluorescence intensity, uHTS; Fatty acid synthase (Homo sapiens), P49327; recombinant FAS-TE, OMFH fluorogenic substrate, fluorescence endpoint; inhibition, % at 15 µM; 360,000 compounds, 0.67% hits; AID 602261, 2012;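 active means compounds whose normalised, plate-corrected inhibition of enzyme fluorescence in the single-dose primary screen is 50% or more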;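 further: 0% = DMSO with enzyme and 100% = substrate without enzyme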
GC-A act = GC-A stimulated cGMP production enhancers – HEK293 GC-A cells, cGMP TR-FRET, EC30 ANP, primary screen; Atrial natriuretic peptide receptor 1 (Homo sapiens), P16066; 0% at EC30 ANP, 100% saturating ANP; activation, % at 10 µM; 370,000 compounds, 0.14% hits; AID 1671463, 2021; in the data active means activation above about 40%
ADAM17 inh = ADAM17 inhibitors, primary screen, biochemical, QFRET; Disintegrin and metalloproteinase domain-containing protein 17 (Homo sapiens), P78536; recombinant ADAM17, EDANS/DABCYL FRET peptide cleavage; inhibition, % at 6.95 µM; 370,000 compounds, 0.83% hits; AID 720648, 2013;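 active means inhibition above the mean of compounds lying between control limits plus 3 SD, set per campaign, cut at about 8.5% in these data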;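 further: 0% = DMSO-only wells as the low control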
GC-B act = human GC-B receptor activators, primary screen, HEK293 GC-B cells, cGMP TR-FRET, EC30 CNP. Atrial natriuretic peptide receptor 2 (Homo sapiens), P20594. 0% at EC30 CNP, 100% saturating CNP. activation, % at 10 µM. 370,000 compounds, 0.11% hits;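 active means activation at 10 µM reaching about 35% in either raw or pattern-adjusted values, limit read from the data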
ADAM10 inh = human ADAM10 inhibitors, primary screen, biochemical, QFRET, HTS | AID 720582, 2013 | Disintegrin and metalloproteinase domain-containing protein 10 (Homo sapiens), O14672 | recombinant ADAM10, EDANS/DABCYL FRET peptide cleavage, 3 h | 370,000 compounds, 0.62% hits | inhibition, % at 7 µM;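 active means inhibition above a per-campaign cutoff equal to the mean of compounds falling between control-based bounds plus 3 SD, cut at about 20% in these data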;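 further: 0% = DMSO wells while the 100% control is not disclosed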
Target sequence (O14672 214-748 limits assumed): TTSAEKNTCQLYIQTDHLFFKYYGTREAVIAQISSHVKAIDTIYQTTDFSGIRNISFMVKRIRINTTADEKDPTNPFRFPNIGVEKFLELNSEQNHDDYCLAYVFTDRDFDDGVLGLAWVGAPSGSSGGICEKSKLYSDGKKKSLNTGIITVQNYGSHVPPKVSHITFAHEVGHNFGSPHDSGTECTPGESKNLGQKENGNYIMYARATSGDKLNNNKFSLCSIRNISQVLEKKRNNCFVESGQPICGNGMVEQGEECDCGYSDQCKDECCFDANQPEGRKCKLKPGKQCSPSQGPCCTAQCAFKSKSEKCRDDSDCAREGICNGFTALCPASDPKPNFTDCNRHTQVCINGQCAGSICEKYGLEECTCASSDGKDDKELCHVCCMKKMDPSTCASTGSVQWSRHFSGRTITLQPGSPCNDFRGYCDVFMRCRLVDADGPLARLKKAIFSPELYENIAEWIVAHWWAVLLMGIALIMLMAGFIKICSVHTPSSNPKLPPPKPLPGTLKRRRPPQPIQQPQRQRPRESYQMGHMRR
An asterisk follows results filed as active.

Results for COc1ccccc1[C@@H]1C(c2cccc(C)c2)=NN(c2ccccc2)[C@H]1C(=O)N1CCOC1=O ?
FAS-TE inh: 74.3*; GC-A act: -4.1; ADAM17 inh: -43.7; GC-B act: -9.3; ADAM10 inh: -157.6

How did Cc1ccc(N2C(=O)c3cccc4c([N+](=O)[O-])ccc(c34)C2=O)c2cccnc12 do in these assays?
FAS-TE inh: -67.2; GC-A act: 4.1; ADAM17 inh: 5.8; GC-B act: 40.6*; ADAM10 inh: 7.4

How did CN1C(=O)c2cccc(NC(=O)C3CCCCC3)c2C1=O do in these assays?
FAS-TE inh: 1.4; GC-A act: 0.8; ADAM17 inh: -46.4; GC-B act: 54.5*; ADAM10 inh: -216.4

Results for CCOC(=O)c1cnc(-n2cc(C)cn2)nc1NCc1ccc2c(c1)OCO2 ?
FAS-TE inh: 19.1; GC-A act: 33.7; ADAM17 inh: -3.2; GC-B act: 44.5*; ADAM10 inh: 1.3

Results for Cc1ccc(S(=O)(=O)N2CCN(C(=O)COC(=O)Cc3ccc(F)cc3)CC2)c(C)c1 ?
FAS-TE inh: 8.5; GC-A act: 1.1; ADAM17 inh: 0.6; GC-B act: 2.2; ADAM10 inh: -2.1

Results for CN(C)c1ccc(NC(=O)CSc2nc3ccccc3c(=O)n2C2CCCCC2)cc1 ?
FAS-TE inh: 28.2; GC-A act: 2.3; ADAM17 inh: 11.9*; GC-B act: -0.4; ADAM10 inh: 11.8

Results for C#CCOCCOCCOCCNc1nc(N2CCN(C(=O)CCCCCCCCCCNC(=O)[C@H](CCCCN)n3cc(C)nn3)CC2)nc(N2CCN(C(=O)CCCCCCCCCCNC(=O)[C@@H]([C@H](C)O)n3cc(C)nn3)CC2)n1 ?
FAS-TE inh: -19.8

Results for COc1ccccc1[C@@H]1C(c2cccc(Cl)c2)=NN(c2ccc(Br)cc2)[C@H]1C(=O)N1CCOC1=O ?
FAS-TE inh: 22.2; GC-A act: 0.1; ADAM17 inh: -51.2; GC-B act: 0.1; ADAM10 inh: -202.6

What do the screens show for `CC(C)c1ccc(/C=c2\sc3nc(-c4ccncc4)nn3c2=O)cc1`?
FAS-TE inh: -8.8; GC-A act: 41.0*; ADAM17 inh: 1.1; GC-B act: -18.4; ADAM10 inh: 0.5

How did COc1ccc(CN2C(NC(=O)OCc3ccccc3)=NC3=CC(C)(C)n4c(=O)n(-c5ccccc5)c(=O)n4C32)c(OC)c1 (centres undefined) do in these assays?
GC-A act: 2.3; ADAM17 inh: -1.4; GC-B act: 11.8; ADAM10 inh: -8.1

What do the screens show for `COc1cccc(CNc2ncnc3ccc(-c4c(C)noc4C)cc23)c1`?
FAS-TE inh: 14.2; GC-A act: 51.0*; ADAM17 inh: -1.2; GC-B act: 56.1*; ADAM10 inh: 3.4

Results for COC(=O)c1ccc2c(C3(c4c[nH]c5ccccc45)CCN(C(=O)OC(C)(C)C)CC3)c[nH]c2c1 ?
GC-A act: -1.4; ADAM17 inh: -18.0; GC-B act: -1.4; ADAM10 inh: -82.3

How did O=C(CCc1ccccc1)N[C@H]1[C@H](OCc2ccccc2)CCC[C@@]12C(=O)N(Cc1ccccc1)c1ccc(-c3cnccn3)cc12 do in these assays?
GC-A act: -0.2; ADAM17 inh: -75.0; GC-B act: 5.2; ADAM10 inh: -263.4

Results for CC(C)C[C@@]12C(=O)N(c3cccc(Br)c3)C(=O)N1[C@H](c1ccc(F)cc1)[C@@H]1C(=O)N(C3CCCCC3)C(=O)[C@@H]12 ?
FAS-TE inh: 86.1*; GC-A act: -9.2; ADAM17 inh: 2.4; GC-B act: -4.7; ADAM10 inh: 16.5

What do the screens show for `CC(O)CN(CC(C)O)c1ccc2c(c1)Cc1cc([N+](=O)[O-])ccc1-2` (centres undefined)?
FAS-TE inh: -48.5; GC-A act: 45.2*; ADAM17 inh: 4.3; GC-B act: 27.4; ADAM10 inh: 2.3

What do the screens show for `CN(C)CCNC(=O)c1ccc(COc2ccc(Cl)cc2Cl)cc1`?
FAS-TE inh: -6.4; GC-A act: 47.1*; ADAM17 inh: -0.9; GC-B act: -8.7; ADAM10 inh: -2.4

What do the screens show for `COc1ccccc1[C@@H]1C(c2ccc(F)cc2)=NN(c2ccccc2)[C@H]1C(=O)N1CCOC1=O`?
FAS-TE inh: 83.9*; GC-A act: -11.3; ADAM17 inh: -35.6; GC-B act: -11.1; ADAM10 inh: -126.4

Results for C#CCN(C[C@H]1[C@H](OC(=O)NCCCCCC)[C@H](OC(=O)NCCCCCC)CN(C(=O)OC(C)C)N1C(=O)OC(C)C)S(=O)(=O)c1ccc(C)cc1 ?
GC-A act: 0.0; ADAM17 inh: 0.2; GC-B act: 11.9; ADAM10 inh: -7.2

Results for O=C(NCC(c1ccc(F)cc1)N1CCOCC1)c1ccco1 (centres undefined) ?
FAS-TE inh: -5.6; GC-A act: -0.3; ADAM17 inh: -3.7; GC-B act: 5.2; ADAM10 inh: -10.3

How did COC(=O)C12C=C3CC(c4ccc(C)s4)=C3C(=O)N1Cc1[nH]c3ccccc3c1C2 (centres undefined) do in these assays?
GC-A act: 2.3; ADAM17 inh: -8.5; GC-B act: 10.7; ADAM10 inh: -27.1

Results for Cc1ccc(Cn2cc(COC(=O)NCC(C)C)nn2)cc1 ?
GC-A act: 0.1; ADAM17 inh: 0.9; GC-B act: 6.4; ADAM10 inh: 6.4

What do the screens show for `COc1ccc(-c2nc3ccccc3n2Cc2ccc(C)cc2)cc1`?
FAS-TE inh: 15.2; GC-A act: 63.1*; ADAM17 inh: 3.6; GC-B act: 48.4*; ADAM10 inh: 11.2

Results for COc1ccc([N+](=O)[O-])cc1NC(=O)c1ccc(C)o1 ?
FAS-TE inh: 12.5; GC-A act: 2.6; ADAM17 inh: 4.3; GC-B act: 1.6; ADAM10 inh: 5.0

How did COc1ccc(C(=O)C(C)OC(=O)c2cccc(S(=O)(=O)Nc3cc(Cl)c(OC)cc3OC)c2)cc1 (centres undefined) do in these assays?
FAS-TE inh: 57.1*

Results for Cc1c(C(=O)Nc2ccc(F)cc2)oc2ccc(S(=O)(=O)N3CCC4(CC3)OCCO4)cc12 ?
FAS-TE inh: 36.2; GC-A act: -0.6; ADAM17 inh: 2.5; GC-B act: 6.5; ADAM10 inh: 4.2

How did CCOC(=O)[C@@H]1c2[nH]c3ccccc3c2C[C@@]2(C(=O)OC)C=CCN12 do in these assays?
GC-A act: -3.0; ADAM17 inh: -21.1; GC-B act: -3.1; ADAM10 inh: -46.8

Results for Cc1ccc(/C=C2/NC(=O)N(Cc3ccccc3F)C2=O)o1 ?
FAS-TE inh: -10.5; GC-A act: 60.2*; ADAM17 inh: -2.5; GC-B act: 42.1*; ADAM10 inh: -5.2

How did CN(CC(=O)Nc1cccc(S(=O)(=O)NC2=NCCCCC2)c1)Cc1ccc(C(C)(C)C)cc1 do in these assays?
FAS-TE inh: 66.0*; GC-A act: -1.3; ADAM17 inh: -1.7; GC-B act: 1.5; ADAM10 inh: -7.4
